The whole screen tested about 310,000 compounds, of which about 14,000 (4.5%) showed an effect of 50% or more. The effect is printed as a negative number. What follows is part of a selection rich in strong results, with near analogues and random picks from the rest.
target: human ether-à-go-go-related gene (hERG) potassium channel (human, UniProt Q12809); experiment: primary screen, population patch clamp on CHO cells stably expressing hERG; higher = less effect of the substance
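Further: peak tail current of the secondary pulse compared with the same well before compound.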

Sequence of human ether-à-go-go-related gene (hERG) potassium channel (Q12809 whole entry, looked up): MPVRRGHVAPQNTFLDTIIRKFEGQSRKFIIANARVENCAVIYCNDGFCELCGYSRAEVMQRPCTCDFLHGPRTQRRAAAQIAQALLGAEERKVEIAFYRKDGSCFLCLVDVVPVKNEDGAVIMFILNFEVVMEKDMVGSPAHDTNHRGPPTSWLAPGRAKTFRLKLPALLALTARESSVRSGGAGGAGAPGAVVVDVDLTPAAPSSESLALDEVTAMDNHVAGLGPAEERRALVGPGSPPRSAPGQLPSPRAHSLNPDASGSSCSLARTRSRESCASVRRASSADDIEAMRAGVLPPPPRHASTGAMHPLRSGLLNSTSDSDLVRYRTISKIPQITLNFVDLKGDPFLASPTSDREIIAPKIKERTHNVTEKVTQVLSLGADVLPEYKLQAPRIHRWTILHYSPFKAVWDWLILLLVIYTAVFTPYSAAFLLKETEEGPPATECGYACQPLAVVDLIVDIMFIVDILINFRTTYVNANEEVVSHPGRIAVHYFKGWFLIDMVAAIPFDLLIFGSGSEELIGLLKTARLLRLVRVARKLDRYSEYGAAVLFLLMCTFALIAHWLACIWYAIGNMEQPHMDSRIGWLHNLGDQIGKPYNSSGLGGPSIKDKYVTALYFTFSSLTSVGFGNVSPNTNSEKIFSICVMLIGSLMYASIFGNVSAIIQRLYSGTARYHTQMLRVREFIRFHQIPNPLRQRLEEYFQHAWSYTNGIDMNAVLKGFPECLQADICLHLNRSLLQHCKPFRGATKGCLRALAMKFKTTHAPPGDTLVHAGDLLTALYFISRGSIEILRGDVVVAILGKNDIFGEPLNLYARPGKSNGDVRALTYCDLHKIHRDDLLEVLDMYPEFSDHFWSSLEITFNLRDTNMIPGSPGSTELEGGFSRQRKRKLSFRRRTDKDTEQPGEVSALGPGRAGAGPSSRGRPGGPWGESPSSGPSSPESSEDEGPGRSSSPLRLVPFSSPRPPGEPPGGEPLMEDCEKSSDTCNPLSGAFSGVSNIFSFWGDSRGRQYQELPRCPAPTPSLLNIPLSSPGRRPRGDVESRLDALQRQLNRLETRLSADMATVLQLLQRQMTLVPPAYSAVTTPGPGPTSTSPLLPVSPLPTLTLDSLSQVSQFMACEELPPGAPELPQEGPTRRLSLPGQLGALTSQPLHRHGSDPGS

| SMILES | hERG current change (%, negative = inhibition) at 10uM |
| --- | --- |
| CCOC(=O)c1sc2ncnc(OC)c2c1C | 13.3% |
| O=C(c1cccc(Cl)c1)N1CCC(c2nc3ccccc3[nH]2)CC1 | -38.2% |
| COc1ccccc1OCC(O)Cn1c(=N)n(Cc2ccccc2)c2ccccc21.Cl (stereo not shown) | -71% |
| CC(=O)c1cccc(CN2CCC(C(=O)Nc3ccc(-c4cccc(C)c4)cc3)CC2)c1 | 2.59% |
| Cc1cccc(-c2nc(Nc3cccc(O)c3)c3ccccc3n2)c1 | 21.8% |
| CN1CCN(c2nc3c(c(=O)[nH]c(=O)n3C)n2CCCSc2nnnn2-c2ccccc2)CC1 | -51.2% |
| Cc1cc(N)ccc1NC(=O)CN1CCCC1 | 21.2% |
| O=C(COc1ncnc2cc([N+](=O)[O-])ccc12)NC(=O)NC1CCCCC1 | -56.5% |
| COc1ccc(S(=O)(=O)Cc2ccc(C(=O)N3CCN(c4ccccc4)CC3)o2)cc1 | -37.6% |
| O=C(c1ccc(-n2cnnn2)cc1)N1CCOCC1 | -1.64% |
| O=C(Nc1c2c(nc3ccccc13)CCCC2)c1ccccc1Br | 4.09% |
| CCc1nnc(SCC(=O)Nc2ccccc2)n1CC1CCCO1 (stereo not shown) | 2.61% |
| COCCNCC1C(Oc2ccc(Cl)cc2)C(=O)N1c1ccccc1C.Cl (stereo not shown) | -8.44% |
| O=C1c2ccccc2C(=O)C1(CO)c1ccccc1 | 27.7% |
| COc1ccccc1NS(=O)(=O)c1ccc(C)c(C(=O)NCC2(N(C)C)CCCCC2)c1 | -42.9% |
| COc1cc(C(=S)N2CCC(Cc3ccccc3)CC2)ccc1OCC(N)=O | -46.8% |
| NC(=O)C1CCN(CC(=O)N2c3ccccc3CCc3ccccc32)CC1 | 19.3% |
| Cn1c(=O)c2c(ncn2CC(=O)Nc2ccccc2)n(C)c1=O | 13.9% |
| CCO/C=C1/C(=O)N(CC)c2ccccc21 | -8.33% |
| COCc1cc(=O)[nH]c(Nc2nc3ccc(C)cc3o2)n1 | -10.3% |
| O=C(c1ccc(Cl)c(S(=O)(=O)N2CCCCC2)c1)N1CCCCC1 | -31.7% |
| O=C(C1COc2ccccc2O1)N1CCOCC1 (stereo not shown) | 10.5% |
| CC(Oc1ccc([N+](=O)[O-])cc1)C(=O)NCC1CCCO1 (stereo not shown) | -7.02% |
| CC1(c2ccccc2)NC(=O)N(Cc2ccc([N+](=O)[O-])cc2)C1=O (stereo not shown) | -31% |
| CN(C)CCCN(C(=O)c1ccc(S(=O)(=O)N2CCCCC2)cc1)c1nc2cc3c(cc2s1)OCO3.Cl | -70.4% |
| O=C(CCc1nc2ccccc2c(=O)[nH]1)N1CCN(S(=O)(=O)c2ccc(F)cc2)CC1 | -27.6% |
| CN1CCN(CCCC(=O)c2ccc(F)cc2)CC1.Cl | -14.5% |
| COc1ccccc1CN1CCC(CNS(=O)(=O)c2cc(-c3cc(C)no3)ccc2OC)CC1 | -58.2% |

| SMILES | hERG current change (%, negative = inhibition) at 10uM |
| --- | --- |
| CN1CCN(C(=O)CNC(=O)Cc2ccc(Cl)cc2)CC1 | 5.31% |
| CCOC(=O)c1ccc(/[N+]([O-])=C/c2ccccc2)cc1 | 0.217% |
| CC1CC1C(=O)OCc1cc(=O)n2cc(Br)ccc2n1 (stereo not shown) | -16.2% |
| O=C(NCCCN1CCOCC1)c1cc(-c2cccs2)on1 | -15.7% |
| Cc1ccc(NS(=O)(=O)c2ccc(C(=O)NCc3cccnc3)cc2)cc1 | -4.14% |
| Cc1cccc(C(=O)NN2S(=O)(=O)c3ccccc3S2(=O)=O)c1 | 18.2% |
| CCOC(=O)C1CCN(C(=O)c2cc3c(-c4ccc(OC)c(OC)c4)nn(C)c3s2)CC1 | -17% |
| O=C(c1cc2ccccc2o1)N1CCCC1 | 10.8% |
| O=C1CCC(C(=O)OCC(=O)N2N=C3/C(=C/c4ccccc4)CCCC3C2c2ccccc2)N1 (stereo not shown) | -70.3% |
| CC(C)CCc1noc(CN2CCC(C(=O)N3CCOCC3)CC2)n1 | -6.13% |
| COc1ccc(C(=O)NCc2ccccc2CN2CCCC2)cc1S(=O)(=O)Nc1ccc(C)cc1 | -57.9% |
| CNC(=O)c1cc2cc(OC)ccc2n1CCN(C)C | -11.6% |
| O=C(NCCS(=O)(=O)N1CCN(c2ccccc2F)CC1)c1cccc(Br)c1 | 2.34% |
| COc1ccc(S(=O)(=O)N2CCN(CCc3ccccc3)CC2)c(OC)c1 | -25.6% |
| Cc1cccc(CN2CCC(n3nccc3NC(=O)c3ccccc3C)CC2)n1 | -19.9% |
| CCOc1cc2[nH]c(=O)n(CCCN3CCN(c4ccc(OC)cc4)CC3)c(=O)c2cc1OCC | -67.8% |
| O=C(c1ccc2c(=O)n(C3CCCC3)c(=S)[nH]c2c1)N1CCN(C2CCCCC2)CC1 | 6.5% |
| COc1cc(/C=N/NC(=S)NCCN2CCOCC2)cc(OC)c1O | 12.7% |
| O=C(Cc1cn(Cc2cccc(Cl)c2)c2ccccc12)N1CCCCCC1 | -4.89% |
| CCCCCCNC(=O)c1c(O)c2ccccc2[nH]c1=O | 19.9% |
| O=C(CSc1ccc2nnc(-c3ccccn3)n2n1)N1CCN(c2ccccc2)CC1 | -86.7% |
| Cc1cccn2c(=O)c3cc(S(=O)(=O)c4ccc(Br)cc4)c(=N)n(C4CCCCC4)c3nc12 | 18.6% |
| O=C(NCC(=O)N1CCN(c2cccc(Cl)c2)CC1)c1ccc(Br)o1 | -78.4% |
| C=CCNC(=O)/C(C#N)=C/c1c(N2CCCCCC2)nc2ccccn2c1=O | -59.6% |
| Cc1c(Cl)cccc1NC(=O)CSc1sc2c(O)cc(=O)[nH]c2c1C#N | -2.45% |
| CCOC(=O)C(CC)Sc1nnc2cc(C)c3ccccc3n12 (stereo not shown) | -38% |
| COCCCNC(=O)c1ccc(NS(C)(=O)=O)cc1 | -2.85% |

Reference: publication PMC4336329 (PLoS ONE, 2015)
